According to PubChem BioAssay:
Calls of active or inactive are those of the source.

Legend:
[1] = optical density shifts of acrAB sulA E. coli – strain DRC41, OD650, 48 h, E. coli filamentation inducer project, primary screen (AID 1152); conditions: higher = more signal, called active from +8 up or from −8 down;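 note: E. coli MC1000 strain DRC41 lacking acrAB efflux pump and sulA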
[2] = probe aLefty1 binding on compound microarray – biochemical, small-molecule microarray, 635/667 nm fluorescence, primary screen (AID 1153); conditions: higher = more signal;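 note: score merges spot fluorescence with signal-to-noise ratio from the scanned slide images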
[3] = plasmodial surface anion channel blockers, osmotic lysis – cell-based, P. falciparum Indochina, OD700, 1 h, primary screen (AID 1154); conditions: P. falciparum Indochina infected RBC osmotic lysis, higher = more signal, called active from +8 up or from −8 down
[4] = plasmodial surface anion channel blockers, osmotic lysis – cell-based, P. falciparum Indochina, OD700, 2 h, primary screen (AID 1155);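 note: lysis reports solute entry through the parasite surface anion channel PSAC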; conditions: P. falciparum Indochina infected erythrocytes, higher = more signal, called active from +8 up or from −8 down
[5] = changes in parasitized red cell lysis, either direction – P. falciparum Indochina, OD700, 3 h, PSAC antagonist project, primary screen (AID 1156); conditions: P. falciparum-infected erythrocytes, osmotic lysis, higher = more signal, called active from +8 up or from −8 down
[6] = plasmodial surface anion channel blockers, osmotic lysis – cell-based, P. falciparum Indochina, OD700, 18 h, primary screen (AID 1157); conditions: P. falciparum Indochina infected erythrocytes, osmotic lysis OD700, 18 h; higher = more signal, called active from +8 up or from −8 down
[7] = S6 kinase pathway phospho-S6 level changes – cell-based, A549, cytoblot, luminescence, serum-stimulated, primary screen (AID 1158); conditions: 5 h, higher = more signal;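 note: serum-stimulated A549 lung adenocarcinoma cells; signal is phosphorylated S6 detected by cytoblot immunostaining with HRP secondary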
[8] = target: NADPH oxidase 2 (Homo sapiens) (UniProt P04839); test: compounds shifting NOX2 Amplex Red fluorescence – cell-based, HEK293-NOX2, PMA-stimulated, NOX inhibitor project, primary screen (AID 1159); conditions: 45 min, higher = more signal, called active from +8 up or from −8 down; note: test concentration not given here
[9] = target: NADPH oxidase 4 (Homo sapiens) (UniProt Q9NPH5); test: compounds shifting NOX4 Amplex Red fluorescence – cell-based, HEK293-NOX4, tetracycline-induced, NOX inhibitor project, primary screen (AID 1160); conditions: HEK293-NOX4, Amplex Red H2O2 fluorescence, 45 min; higher = more signal, called active from +8 up or from −8 down
[10] = target: NADPH oxidase 5 (Homo sapiens) (UniProt Q96PH1); test: compounds shifting NOX5 Amplex Red fluorescence – cell-based, HEK293-NOX5, NOX inhibitor project, primary screen (AID 1161); conditions: HEK293-NOX5, ionomycin, 45 min, higher = more signal
NADPH oxidase 5 (Homo sapiens), sequence (Q96PH1 whole entry, looked up): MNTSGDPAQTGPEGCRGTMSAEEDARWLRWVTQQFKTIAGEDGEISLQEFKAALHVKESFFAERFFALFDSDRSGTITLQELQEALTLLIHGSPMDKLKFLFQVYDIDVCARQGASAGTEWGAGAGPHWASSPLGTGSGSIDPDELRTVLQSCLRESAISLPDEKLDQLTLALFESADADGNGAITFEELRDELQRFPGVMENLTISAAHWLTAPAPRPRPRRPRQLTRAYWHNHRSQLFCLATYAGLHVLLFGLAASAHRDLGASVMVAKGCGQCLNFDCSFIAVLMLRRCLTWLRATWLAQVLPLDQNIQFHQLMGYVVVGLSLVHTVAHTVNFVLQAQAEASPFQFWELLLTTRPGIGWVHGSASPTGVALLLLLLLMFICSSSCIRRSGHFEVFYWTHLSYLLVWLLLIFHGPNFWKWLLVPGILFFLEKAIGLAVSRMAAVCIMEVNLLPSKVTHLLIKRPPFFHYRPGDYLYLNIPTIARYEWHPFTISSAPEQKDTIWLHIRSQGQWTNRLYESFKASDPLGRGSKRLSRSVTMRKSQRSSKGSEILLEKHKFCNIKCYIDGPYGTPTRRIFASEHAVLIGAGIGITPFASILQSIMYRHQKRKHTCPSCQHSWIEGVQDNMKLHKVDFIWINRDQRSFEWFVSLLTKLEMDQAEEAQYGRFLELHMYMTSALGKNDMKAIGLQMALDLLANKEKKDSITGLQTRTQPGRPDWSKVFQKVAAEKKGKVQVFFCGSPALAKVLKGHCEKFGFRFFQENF

NADPH oxidase 4 (Homo sapiens), sequence (Q9NPH5 whole entry, looked up): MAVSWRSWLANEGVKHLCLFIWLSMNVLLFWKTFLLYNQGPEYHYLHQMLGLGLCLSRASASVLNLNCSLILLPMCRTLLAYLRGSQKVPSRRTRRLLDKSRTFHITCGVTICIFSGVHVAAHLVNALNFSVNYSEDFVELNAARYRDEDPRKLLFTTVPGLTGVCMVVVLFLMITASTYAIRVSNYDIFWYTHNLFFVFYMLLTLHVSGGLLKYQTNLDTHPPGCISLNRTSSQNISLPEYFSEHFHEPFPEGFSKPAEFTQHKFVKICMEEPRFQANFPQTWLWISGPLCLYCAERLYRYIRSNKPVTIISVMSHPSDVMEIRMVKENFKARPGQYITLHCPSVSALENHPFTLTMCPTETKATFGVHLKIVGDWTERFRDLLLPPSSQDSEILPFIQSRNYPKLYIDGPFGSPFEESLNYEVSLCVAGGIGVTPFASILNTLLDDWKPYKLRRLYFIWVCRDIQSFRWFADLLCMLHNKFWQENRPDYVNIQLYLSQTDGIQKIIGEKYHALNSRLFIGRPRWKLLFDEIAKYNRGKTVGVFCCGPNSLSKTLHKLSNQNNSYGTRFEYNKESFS
NADPH oxidase 2 (Homo sapiens), sequence (P04839 whole entry, looked up): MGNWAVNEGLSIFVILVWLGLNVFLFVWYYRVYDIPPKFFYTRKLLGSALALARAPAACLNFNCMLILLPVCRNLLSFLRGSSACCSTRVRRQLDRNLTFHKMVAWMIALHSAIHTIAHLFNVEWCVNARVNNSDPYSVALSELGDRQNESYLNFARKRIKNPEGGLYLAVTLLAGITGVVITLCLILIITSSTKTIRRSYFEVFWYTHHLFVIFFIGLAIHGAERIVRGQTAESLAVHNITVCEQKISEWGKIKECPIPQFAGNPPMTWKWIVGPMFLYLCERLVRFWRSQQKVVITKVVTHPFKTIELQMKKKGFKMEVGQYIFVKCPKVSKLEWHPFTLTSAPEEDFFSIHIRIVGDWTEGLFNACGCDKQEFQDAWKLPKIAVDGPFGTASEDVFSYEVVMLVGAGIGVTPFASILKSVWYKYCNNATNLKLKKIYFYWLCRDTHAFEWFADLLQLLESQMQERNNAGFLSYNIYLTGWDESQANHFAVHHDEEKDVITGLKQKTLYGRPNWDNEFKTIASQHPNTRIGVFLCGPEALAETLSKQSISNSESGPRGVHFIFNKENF

| Compound | z-score [1] | composite z-score [2] | z-score [3] | z-score [4] | z-score [5] | z-score [6] | z-score [7] | z-score [8] | z-score [9] | z-score [10] |
| --- | --- | --- | --- | --- | --- | --- | --- | --- | --- | --- |
| CCCCC[C@H]1OC[C@@]23C=C(Br)[C@@H](CC12)[C@@]1(CO1)C3=O (stereo not given in full) | -1.12 (inactive) | -0.294 | 1.66 (inactive) | 0.533 (inactive) | 0.487 (inactive) | 0.184 (inactive) | -0.446 | -0.459 (inactive) | 0.438 (inactive) | 0.134 |
| NC(=O)NCC#Cc1ccc2c(c1)[C@]1(C(=O)N2)[C@H](c2ccccc2OCCO)N2[C@H](c3ccccc3)[C@H](c3ccccc3)OC(=O)[C@H]2[C@@H]1C(=O)NC[C@H](O)c1ccccc1 | 2.83 (inactive) | -0.103 | 0.925 (inactive) | -0.918 (inactive) | -0.313 (inactive) | -1.54 (inactive) | 2.83 | 1.74 (inactive) | 0.869 (inactive) | 0.062 |
| [N-]=[N+]=Nc1ccccc1C[C@@]1(C(N)=O)N=C(c2ccc(OCCCO)cc2)O[C@@H]1c1ccccc1N=[N+]=[N-] | 0.587 (inactive) | 0.0211 | 30.4 (active) | 25.3 (active) | 2.63 (inactive) | 1.35 (inactive) | 2.05 | -0.0581 (inactive) | -1.11 (inactive) | -1.55 |
| COCCOC(=O)N1C(=O)[C@@]2(c3ccccc31)[C@H](c1ccc(O)cc1)N1[C@H](c3ccccc3)[C@H](c3ccccc3)OC(=O)[C@H]1[C@@H]2C(=O)N1CCN(c2ncccn2)CC1 | 0.381 (inactive) | 0.412 | 1.4 (inactive) | 0.622 (inactive) | 0.113 (inactive) | 0.431 (inactive) | 0.174 | 0.964 (inactive) | 0.386 (inactive) | 1.08 |
| CN(C)CCCCCCNC(=O)[C@@H]1C[C@@H]2C(=O)N3CCC[C@H]3C(=O)N2[C@@H]1c1cccc(OCCO)c1 | -0.305 (inactive) | 0.0231 | 3.6 (inactive) | 0.456 (inactive) | 0.77 (inactive) | 0.448 (inactive) | -0.701 | 1.03 (inactive) | -0.884 (inactive) | 0.837 |
| Cc1ccc(S[C@]2(C(=O)NCC(F)(F)F)CC(=O)N(Cc3cc(C(F)(F)F)cc(C(F)(F)F)c3)[C@@H]2c2ccc(CO)cc2)cc1 | -0.415 (inactive) | -0.146 | 1.74 (inactive) | 0.594 (inactive) | -0.573 (inactive) | 0.501 (inactive) | -0.488 | -0.0338 (inactive) | 0.0959 (inactive) | 0.496 |
| COc1cccc(C)c1NC(=O)O[C@H]1[C@H](OC(=O)Nc2ccccc2-c2ccccc2)[C@H](OC(=O)Nc2ccccc2-c2ccccc2)[C@@H](OC)O[C@@H]1CO | -0.0771 (inactive) | -0.017 | 1.57 (inactive) | 0.557 (inactive) | -0.299 (inactive) | 0.742 (inactive) | -0.319 | 0.224 (inactive) | -0.572 (inactive) | -0.507 |
| CC(C)[Si]1(C(C)C)OCc2cc(C3CC3)nc(-c3ccc(Oc4ccccc4)cc3)c21 | -0.367 (inactive) | -0.284 | 2.58 (inactive) | 1.8 (inactive) | 0.508 (inactive) | 1.29 (inactive) | -0.389 | 1.11 (inactive) | 0.344 (inactive) | 0.322 |
| COC(=O)[C@@]1(Cc2ccc(OC)cc2)[C@H]2c3cc(C(=O)N4CCCC4)n(CCc4c[nH]c5ccc(O)cc45)c3C[C@H]2CN1C(=O)c1ccccc1 | -0.0255 (inactive) | 0.302 | 8.22 (active) | 0.847 (inactive) | 1.27 (inactive) | 1.11 (inactive) | -0.029 | -0.648 (inactive) | -6.51 (inactive) | -3.5 |
| COc1ccc(C(=O)Nc2ccc(CN3C(=O)[C@]4(O[C@H](CC(=O)N5Cc6ccccc6C[C@H]5CO)[C@@H]([Si](C)(C)c5ccc(OC)cc5)[C@@H]4C)c4ccccc43)cc2)cc1 | -0.298 (inactive) | 0.0004 | 3.15 (inactive) | 1.5 (inactive) | 1.15 (inactive) | 0.941 (inactive) | 0.383 | 0.545 (inactive) | -0.307 (inactive) | 2.12 |
| CCCC=C(CCC)[C@@H](NP(=O)(c1ccccc1)c1ccccc1)c1ccc(-c2ccccc2)cc1 | -1.61 (inactive) | 0.408 | 3.5 (inactive) | 0.766 (inactive) | -1.07 (inactive) | 0.96 (inactive) | -0.422 | -1.02 (inactive) | -1.94 (inactive) | 2.3 |
| COCCOC(=O)N1C(=O)[C@@]2(c3cc(C#CC4=CCCCC4)ccc31)[C@H](c1ccccc1OCCO)N1[C@H](c3ccccc3)[C@H](c3ccccc3)OC(=O)[C@H]1[C@@H]2C(=O)NC[C@H](O)c1ccccc1 | -0.801 (inactive) | 0.457 | 1.34 (inactive) | 2.19 (inactive) | -1.61 (inactive) | 0.703 (inactive) | -0.0585 | 1.79 (inactive) | 0.529 (inactive) | 1.81 |
